We go through eight compounds from PubChem BioAssay (Tox21).

For test [1], the target named is Thyrotropin receptor (Homo sapiens) (UniProt P16473). In words: qHTS assay to identify small molecule antagonists of the thyroid stimulating hormone receptor (TSHR) signaling pathway (AID 1259385; calls by dose curve; also: nearly all actives have a fitted effect of over 20% in size; also: potency is read from the fitted curve at half-maximal effect). The method in brief:
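TSHR-HEK293 cells were plated and held 18 h at 37C/5% CO2, then given compound plus Ro20-1724 and stimulated with TSH at 1.5 ng/mL final. After 30 min at room temperature, cAMP was detected with cAMP-d2/anti-cAMP-cryptate (1 h) by fluorescence.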
(In general: Quantitative high-throughput screening tests each substance at several concentrations.)

A short description of test [2]: qHTS assay to identify small molecule agonists of the estrogen receptor alpha (ER-alpha) signaling pathway in the presence of an antagonist - cell viability counter screen (AID 1259386).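 Also: series mostly up to about 92 µM; cells exposed to compounds for 22 h at 37 °C before the viability read; nearly all actives have a fitted effect of over 30% in size.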 The method, boiled down:
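Read-out: CellTiter-Fluor fluorescence after 1hr reagent incubation, measured in the same wells as the luciferase readout. VM7Luc4E2 cells were exposed to 15 compound concentrations with 10.0nM ICI-182,780 for 22hr at 37C.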

Test [3] has as its target Progesterone receptor (Homo sapiens) (UniProt P06401). In words: qHTS assay to identify small molecule agonists of the progesterone receptor (PR) signaling pathway (AID 1346784; calls by dose curve; also: nearly all actives have a fitted effect of over 30% in size). The method, boiled down: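 Agonist mode, quantitative HTS format in a HEK 293T line expressing a UAS-controlled beta-lactamase reporter; 16 hr compound exposure at 37C in 2% charcoal-stripped FBS, then LiveBLAzer B/G FRET fluorescence.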

Test [4] shares this target. In words: qHTS assay to identify small molecule antagonists of the progesterone receptor (PR) signaling pathway (AID 1346795; active = well fitted inhibition curve with a large enough effect in the signal ratio in the repeat runs, not every such curve was filed as active; the % refers to the signal ratio). The method, boiled down: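 HEK293T PR-UAS-bla reporter cells in charcoal-stripped serum (2%) received compound after a 6 hr settling period, followed by R5020 agonist at 1 nM final; 16 hr incubation preceded the FRET substrate step and fluorescence measurement.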

Test [5] is described as follows: qHTS assay to identify small molecule antagonists of the progesterone receptor (PR) signaling pathway - cell viability counter screen (AID 1346798). Also: series mostly up to about 92 µM; nearly all actives have a fitted effect of over 50% in size. The method in brief: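 Same-well multiplex: after 16 hr at 37C with compound and R5020 stimulation, HEK293T cells carrying a UAS-bla reporter received LiveBLAzer substrate (2 hr RT), then CellTiter-Glo (30 min RT) for luminescent viability.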

Test [6] in a line: qHTS assay to identify small molecule agonists of the progesterone receptor (PR) signaling pathway - cell viability counter screen (AID 1346799; calls by dose curve; also: nearly all actives have a fitted effect of over 45% in size). The method, boiled down:
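Counter screen for cytotoxicity: compound-treated PR-UAS-bla HEK293T cells (16 hr, 37C, 5% CO2) were assayed with CellTiter-Glo, luminescence measured after 30 min at room temperature.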

The nature of test [7]: qHTS assay to identify small molecule antagonists of the TGF-beta/Smad signaling pathway - cell viability counter screen (AID 1346824). Also: nearly all actives have a fitted effect of over 50% in size. The method in brief:
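SBE-bla HEK 293T cells were plated overnight at 37 C, then given compounds in DMSO plus TGF-beta1 (added as 0.25 ng/mL solution) for 5 hr. After the bla read, CellTiter-Glo was added to the same wells and luminescence read after 30 min at room temperature.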

The nature of test [8]: qHTS assay to identify small molecule agonists of the TGF-beta/Smad signaling pathway - cell viability counter screen (AID 1346829). Also: top concentration of the series differs between compounds; nearly all actives have a fitted effect of over 45% in size. The method in brief: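 CellTiter-Glo luminescence readout; SBE-bla HEK 293T cells, overnight plating, compound 5 hr at 37 C/5% CO2, then bla substrate 2 hr RT, then CellTiter-Glo 30 min RT.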
Test [9] in a line: qHTS assay to identify small molecule agonists of the TGF-beta/Smad signaling pathway (AID 1346859; active = well fitted activation curve with a large enough effect in the signal ratio in the repeat runs, not every such curve was filed as active; the % refers to the signal ratio; also: series mostly up to about 77 µM). The method, boiled down:
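Smad-responsive beta-lactamase reporter cells (HEK 293T) received compounds from DMSO stocks after overnight attachment, were incubated 5 hr, then treated 2 hr with FRET substrate before dual-emission fluorescence measurement (405 nm excitation).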

The target in test [10] is Thyrotropin-releasing hormone receptor (Homo sapiens) (UniProt P34981). Description: qHTS assay to identify small molecule antagonists of the thyrotropin-releasing hormone receptor (TRHR) signaling pathway (AID 1346877; active = well fitted inhibition curve with a large enough effect in the repeat runs, not every such curve was filed as active; also: series mostly up to about 51 µM). The method, boiled down: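 HEK293/TRHR cells, 18 h, 37 °C; Ca2+ dye 2 h; cpd 5 min RT; TRH 1 nM final; fluorescence read 3 min, 1 s intervals; 15 concs, triplicate.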

The target is the same in test [11]. In words: qHTS assay to identify small molecule agonists of the thyrotropin-releasing hormone receptor (TRHR) signaling pathway (AID 1346891; calls by dose curve; also: potency is read from the fitted curve at half-maximal effect;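 as to activation: HEK293 cells expressing TRHR with calcium dye readout; series mostly up to about 58 µM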). The method, boiled down: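 Agonist-mode calcium mobilisation screen: TRHR-transfected HEK293 cells cultured overnight (18 h), dye-loaded for 2 h at 37 °C, exposed to compounds, and monitored by fluorescence for 3 min.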

Test [12] is described as follows: Caspase-3/7 induction in HepG2 cells by small molecules, qHTS assay (AID 1346978). Also: nearly all actives have a fitted effect of over 15% in size. The method, boiled down:
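Wild-type HepG2 cells (2,000/well) were settled 5 h at 37 C, 5% CO2, then exposed to compounds in DMSO for 17 h. Caspase-3/7 activity was read by luminescence 30 min after adding Caspase-Glo 3/7 reagent at room temperature.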

Test [13] in a line: Caspase-3/7 induction in CHO-K1 cells by small molecules, qHTS cell viability counter screen (AID 1346979). Also: nearly all actives have a fitted effect of over 35% in size. The method in brief:
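In the same wells as the caspase read, viability of compound-treated wild-type CHO-K1 cells was assessed using CellTiter-Fluor, added after 16hr at 37C and measured by fluorescence following 1hr further incubation.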

Test [14] can be described thus: Caspase-3/7 induction in CHO-K1 cells by small molecules, qHTS assay (AID 1346980). Also: nearly all actives have a fitted effect of over 15% in size. The method in brief:
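Wild-type cells were seeded at 1,500 per well and settled 5 hr at 37 C, 5% CO2, then exposed to DMSO-dissolved compounds for 17 hr. Caspase-Glo 3/7 reagent was added, and luminescence was read after 30min at room temperature.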

Test [15] in a line: Caspase-3/7 induction in HepG2 cells by small molecules, qHTS cell viability counter screen (AID 1346981). Also: series mostly up to about 92 µM; nearly all actives have a fitted effect of over 30% in size. The method, boiled down:
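Fluorescence read-out of live-cell protease activity (CellTiter-Fluor) after 1 hr with reagent. This was measured in the same wells as the caspase-3/7 luminescence, on HepG2 cells exposed to DMSO-dissolved compounds for 16 hr at 37 C.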

In test [16] the target is Nuclear receptor subfamily 1 group I member 2 (Homo sapiens) (UniProt O75469). In words: Human pregnane X receptor (PXR) small molecule agonists, qHTS assay (AID 1346982). Also: nearly all actives have a fitted effect of over 35% in size. Also: potency is read from the fitted curve at half-maximal effect. The method, boiled down:
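HepG2 PXR-Luc reporter line, 5% charcoal-stripped FBS; 5 hr pre-incubation, compound (DMSO) 24 hr at 37 C/5% CO2; ONE-Glo 30 min RT; luminescence read-out.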

Test [17] can be described thus: Human pregnane X receptor (PXR) small molecule agonists, qHTS cell viability counter screen (AID 1346977). Also: nearly all actives have a fitted effect of over 50% in size. The method, boiled down: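 Measures live-cell protease fluorescence (CellTiter-Fluor) in PXR-Luc HepG2 cells treated 24hr with compounds at 37C. Cells had 5hr to attach before pin transfer of DMSO solutions.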
Test [18] has as its target Nuclear receptor subfamily 1 group I member 2 (Rattus norvegicus) (UniProt Q9R1A7). Description: Rat pregnane X receptor (rPXR) activation by small molecules, qHTS assay (AID 1346983). Also: nearly all actives have a fitted effect of over 20% in size. The note with it: rPXR luciferase reporter cells, One-Glo luminescence, 24 h; max activation: stronger effect = higher value. The method in brief: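 Cell-based rPXR luciferase reporter assay, 2,000 cells per well, rested 5hr at 37 C before compound addition in DMSO, then 24 hr at 37 C. One-Glo reagent was added and luminescence read after 30 min at room temperature.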

Test [19] has as its target Nuclear receptor subfamily 1 group I member 2 (Homo sapiens) (UniProt O75469). In words: CYP3A4 induction through human pregnane X receptor (PXR) by small molecules, qHTS assay (AID 1346984). Also: nearly all actives have a fitted effect of over 40% in size. The method, boiled down:
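HepG2-derived DPX-2 line carrying PXR plus a CYP3A4-promoter luciferase reporter; cells plated 5 hr, compound-exposed 24 hr at 37C. CYP3A4 activity probed with 3uM (final) Luciferin-IPA for 3hr, then luciferase read after One-Glo.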

Test [20] shares this target. In words: Human pregnane X receptor (PXR) activation by small molecules, qHTS assay (AID 1346985). Also: nearly all actives have a fitted effect of over 40% in size. The method in brief: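 DPX-2 cells (HepG2 co-transfected with a PXR response element and a CYP3A4-promoter luciferase construct) were seeded at 2,000 per well, rested 5 hr at 37C, then exposed to DMSO-dissolved compounds for 24 hr. Activation was read as luciferase luminescence.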

Unmarked numbers belong to inactive results. Results filed as inconclusive are left out. Active and inactive are the calls of the source. Unless noted, calls follow the shape of the dose curve; as a rule, active = well fitted curve in the direction sought with a large enough effect in the repeat runs; inconclusive = weak or mixed curves; inactive = no such curve, though single readings can be large; an effect the other way counts as inactive or inconclusive.
% is scaled to controls: 0 for no effect and ±100 for the full control effect.

Chain of Progesterone receptor (Homo sapiens) (P06401 whole entry, looked up): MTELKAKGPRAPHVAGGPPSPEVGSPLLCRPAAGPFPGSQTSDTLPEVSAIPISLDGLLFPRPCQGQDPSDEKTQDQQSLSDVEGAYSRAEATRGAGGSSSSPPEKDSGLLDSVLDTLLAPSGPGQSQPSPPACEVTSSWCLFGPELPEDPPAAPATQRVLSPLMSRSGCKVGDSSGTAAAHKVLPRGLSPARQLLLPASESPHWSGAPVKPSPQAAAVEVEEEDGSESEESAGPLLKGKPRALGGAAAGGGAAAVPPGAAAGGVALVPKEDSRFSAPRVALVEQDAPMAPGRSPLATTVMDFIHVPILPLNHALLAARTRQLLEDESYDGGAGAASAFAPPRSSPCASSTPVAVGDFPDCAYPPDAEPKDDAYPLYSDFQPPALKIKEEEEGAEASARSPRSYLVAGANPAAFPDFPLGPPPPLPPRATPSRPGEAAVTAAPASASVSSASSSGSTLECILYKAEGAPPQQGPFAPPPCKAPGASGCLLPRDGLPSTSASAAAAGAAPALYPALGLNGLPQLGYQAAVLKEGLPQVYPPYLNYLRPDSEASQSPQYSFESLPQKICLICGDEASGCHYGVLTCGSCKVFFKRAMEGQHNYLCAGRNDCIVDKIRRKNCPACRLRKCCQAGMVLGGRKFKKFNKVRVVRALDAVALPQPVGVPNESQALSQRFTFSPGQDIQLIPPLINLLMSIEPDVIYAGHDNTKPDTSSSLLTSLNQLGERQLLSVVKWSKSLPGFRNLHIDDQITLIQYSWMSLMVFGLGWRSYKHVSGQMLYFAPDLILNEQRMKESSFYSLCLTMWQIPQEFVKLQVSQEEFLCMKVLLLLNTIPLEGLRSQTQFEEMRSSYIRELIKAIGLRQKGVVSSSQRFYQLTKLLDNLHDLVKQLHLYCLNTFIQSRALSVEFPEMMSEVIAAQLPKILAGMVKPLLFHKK
Chain of Thyrotropin-releasing hormone receptor (Homo sapiens) (P34981 whole entry, looked up): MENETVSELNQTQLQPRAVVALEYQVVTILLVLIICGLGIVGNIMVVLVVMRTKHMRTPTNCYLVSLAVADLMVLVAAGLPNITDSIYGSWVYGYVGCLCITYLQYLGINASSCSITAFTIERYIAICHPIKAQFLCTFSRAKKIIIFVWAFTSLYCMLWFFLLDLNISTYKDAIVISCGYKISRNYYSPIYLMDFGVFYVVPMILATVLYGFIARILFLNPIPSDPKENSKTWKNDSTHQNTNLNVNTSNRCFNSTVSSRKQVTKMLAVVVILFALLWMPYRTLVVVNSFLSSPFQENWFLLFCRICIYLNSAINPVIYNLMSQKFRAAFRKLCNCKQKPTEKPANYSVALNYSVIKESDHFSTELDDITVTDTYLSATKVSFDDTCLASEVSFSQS
Chain of Nuclear receptor subfamily 1 group I member 2 (Homo sapiens) (O75469 whole entry, looked up): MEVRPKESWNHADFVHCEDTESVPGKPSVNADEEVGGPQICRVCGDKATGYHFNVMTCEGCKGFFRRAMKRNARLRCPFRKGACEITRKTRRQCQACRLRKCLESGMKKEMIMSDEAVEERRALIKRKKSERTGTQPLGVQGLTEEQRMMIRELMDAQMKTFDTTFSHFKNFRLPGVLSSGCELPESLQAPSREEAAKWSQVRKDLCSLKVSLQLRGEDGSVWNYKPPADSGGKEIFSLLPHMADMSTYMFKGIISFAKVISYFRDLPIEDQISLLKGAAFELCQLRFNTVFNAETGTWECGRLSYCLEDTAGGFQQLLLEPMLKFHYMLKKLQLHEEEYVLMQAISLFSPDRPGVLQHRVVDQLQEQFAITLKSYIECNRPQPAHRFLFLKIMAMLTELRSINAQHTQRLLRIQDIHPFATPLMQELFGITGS
Chain of Thyrotropin receptor (Homo sapiens) (P16473 whole entry, looked up): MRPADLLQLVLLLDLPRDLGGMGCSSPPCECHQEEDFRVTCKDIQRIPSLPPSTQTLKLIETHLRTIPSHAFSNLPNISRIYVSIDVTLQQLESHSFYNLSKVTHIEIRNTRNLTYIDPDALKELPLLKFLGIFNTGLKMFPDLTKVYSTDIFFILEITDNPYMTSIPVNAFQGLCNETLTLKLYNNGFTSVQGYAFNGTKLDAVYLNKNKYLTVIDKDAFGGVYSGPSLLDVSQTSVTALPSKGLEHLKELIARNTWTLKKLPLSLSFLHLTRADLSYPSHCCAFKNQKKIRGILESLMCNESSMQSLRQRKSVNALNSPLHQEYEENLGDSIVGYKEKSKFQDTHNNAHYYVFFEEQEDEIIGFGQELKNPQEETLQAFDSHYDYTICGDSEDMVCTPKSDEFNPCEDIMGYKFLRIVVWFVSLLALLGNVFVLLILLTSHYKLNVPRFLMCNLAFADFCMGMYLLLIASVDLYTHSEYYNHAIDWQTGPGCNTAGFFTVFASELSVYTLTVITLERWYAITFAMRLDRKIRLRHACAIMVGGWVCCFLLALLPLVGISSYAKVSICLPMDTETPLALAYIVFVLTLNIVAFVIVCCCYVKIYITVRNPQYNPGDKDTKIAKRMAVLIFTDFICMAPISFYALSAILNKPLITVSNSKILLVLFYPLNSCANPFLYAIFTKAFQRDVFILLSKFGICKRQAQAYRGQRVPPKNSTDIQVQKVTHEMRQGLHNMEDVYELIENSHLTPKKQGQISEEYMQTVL
Chain of Nuclear receptor subfamily 1 group I member 2 (Rattus norvegicus) (Q9R1A7 whole entry, looked up): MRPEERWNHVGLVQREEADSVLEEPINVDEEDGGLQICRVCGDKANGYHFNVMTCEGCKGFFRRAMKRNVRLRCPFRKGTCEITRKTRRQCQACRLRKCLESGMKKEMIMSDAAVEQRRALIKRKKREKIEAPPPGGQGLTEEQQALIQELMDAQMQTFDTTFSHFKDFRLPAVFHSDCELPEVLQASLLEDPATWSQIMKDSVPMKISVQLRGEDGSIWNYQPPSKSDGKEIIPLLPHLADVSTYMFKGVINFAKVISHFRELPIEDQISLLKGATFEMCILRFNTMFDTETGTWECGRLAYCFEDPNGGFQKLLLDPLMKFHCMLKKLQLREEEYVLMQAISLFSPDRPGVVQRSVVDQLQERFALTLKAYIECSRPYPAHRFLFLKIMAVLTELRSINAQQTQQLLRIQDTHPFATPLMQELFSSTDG

Take `CCC(=O)OC`: the Potency entry in test [1], in test [2], in test [3], in test [4], in [5] and in [6] was “inactive” each time. The Potency result in test [7], in test [8], in [9], in [11], in [12] and in test [13] was “inactive” each time. The Potency result in test [14], in [15] and in test [16] was “inactive” in each case. Moreover, the compound was called inactive in test [10].

As to `CC(C)=CCC/C(C)=C/CC/C(C)=C/CCC(=O)OC/C=C(\C)CCC=C(C)C`, the Potency result in [1], in [2], in [3], in test [4], in test [5] and in test [6] was “inactive” each time. Moreover, the Potency result in test [7], in [8], in test [9], in test [11], in test [12] and in test [13] was “inactive” each time. Moreover, the Potency entry in [14], in [15] and in [16] was “inactive” in each case. In [10], the compound was called inactive.

As for `C(=C\c1ccccc1)/c1ccccc1`, the Potency entry in [1], in [2], in test [3], in test [4], in [5] and in test [6] was “inactive” each time. The Potency result in [7], in [8], in test [9], in test [11], in test [17] and in test [12] was “inactive” throughout. Besides, the Potency entry in test [13], in [14], in test [15] and in test [16] was “inactive” in each case. In [10], the compound was classed as inactive.

In the case of `C=Cc1ccc(S(=O)(=O)O)cc1`, the Potency was 17.2 µM (active) in [1] and 38.6 µM (active) in [16]. Moreover, the Potency result in [2], in [3], in [4], in test [5], in test [6] and in test [7] was “inactive” throughout. The Potency result in [8], in test [9], in [11], in [17], in test [12] and in test [14] was “inactive” each time. Also, the Potency entry in test [15], in test [19] and in [20] was “inactive” throughout. Also, in [10], the outcome was inactive. The max activation in [18] is -2.52%.

Take `O=C1NC(=O)c2cc([N+](=O)[O-])ccc21`: the Potency entry in test [1], in [2], in [3], in [4], in [5] and in [6] was “inactive” in each case. Moreover, the Potency entry in test [7], in [8], in test [9], in test [11], in test [17] and in test [12] was “inactive” each time. Also, the Potency entry in test [13], in test [14] and in test [15] was “inactive” in each case. The compound was classed as inactive in [10]. Also, in [16], the Potency was 61.6 µM (active).

Regarding `OCCOCC#CCOCCO`, the Potency result in test [1], in test [2], in test [3], in test [4], in test [5] and in test [6] was “inactive” in each case. Besides, the Potency result in test [7], in test [8], in [9], in test [11], in [17] and in test [12] was “inactive” in each case. Also, the Potency result in test [13], in [14], in [15] and in test [16] was “inactive” in each case. Besides, in test [10], the call was inactive.

`CC(CCC(=O)O)C(=O)O` (stereo unspecified): the Potency result in test [1], in test [2], in test [3], in [4], in test [5] and in test [6] was “inactive” throughout. Besides, the Potency result in [7], in test [8], in [9], in test [11], in test [17] and in test [12] was “inactive” throughout. Also, the Potency entry in test [13], in test [14], in test [15] and in [16] was “inactive” in each case. Also, the result in [10] was inactive.

For `CC(=O)OCC[N+](C)(C)C`, the Potency entry in test [1], in test [2], in test [3], in [4], in test [5] and in [6] was “inactive” each time. In addition, the Potency result in test [7], in [8], in [9], in [17], in test [12] and in [13] was “inactive” throughout. In addition, the Potency result in [14], in test [15] and in test [16] was “inactive” each time. In addition, the outcome in test [10] was inactive. Besides, the Potency in test [11] is 3.01 µM (active).
